Results on 108 compounds are retold here after PubChem BioAssay AID1030 (National Center for Advancing Translational Sciences (NCATS), 2008).

The structures appear in SMILES notation. In all, about 220,000 compounds went through this assay and about 16,000 (7.3%) were called active. Entries that show only a call come without a potency. Roughly 25% stayed inconclusive and do not appear here. For the sample, actives were picked, then their nearest neighbours and some compounds at random. Unmarked numbers belong to inactive results. Calls follow the shape of the dose curve; as a rule, active = well fitted inhibition curve with a large enough effect (not every such curve was filed as active); inconclusive = small, poorly fitted or top-dose-only effect, or another doubt; inactive = no such curve, though single readings can be large or run the other way.
Potency is read from the fitted curve at half-maximal effect.

In the assay the target is Aldehyde dehydrogenase 1A1 (Homo sapiens) (UniProt P00352). The experiment in a line: qHTS Assay for Inhibitors of Aldehyde Dehydrogenase 1 (ALDH1A1). The conditions noted are these: Purified ALDH1A1, NADH fluorescence, propionaldehyde substrate; series mostly up to 75.3 µM. (In general: In qHTS, concentration-response curves come from the screen itself.)
Sequence of Aldehyde dehydrogenase 1A1 (Homo sapiens) (P00352 whole entry, looked up): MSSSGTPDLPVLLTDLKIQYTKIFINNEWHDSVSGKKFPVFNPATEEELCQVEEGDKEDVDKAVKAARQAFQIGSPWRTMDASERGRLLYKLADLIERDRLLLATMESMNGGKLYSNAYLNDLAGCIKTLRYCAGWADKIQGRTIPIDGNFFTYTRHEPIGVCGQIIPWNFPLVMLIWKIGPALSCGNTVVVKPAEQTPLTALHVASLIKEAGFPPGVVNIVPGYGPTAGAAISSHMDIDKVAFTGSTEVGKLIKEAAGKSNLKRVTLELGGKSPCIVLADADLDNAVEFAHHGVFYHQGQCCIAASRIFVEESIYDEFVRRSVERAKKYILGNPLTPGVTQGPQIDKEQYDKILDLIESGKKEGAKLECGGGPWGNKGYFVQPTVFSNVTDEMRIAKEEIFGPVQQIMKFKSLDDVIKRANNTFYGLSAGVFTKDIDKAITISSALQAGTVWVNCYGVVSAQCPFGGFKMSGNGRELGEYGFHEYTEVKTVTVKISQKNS
Take `O=C(/C=C/c1ccccc1)c1ccccc1O`: the Potency result is “inactive”.
Consider `COc1ccc(N2C(=O)C(O)C2c2ccc(C)cc2)cc1` (stereo not drawn), for which the Potency result was “inactive”.
Consider `CNC(=S)N/N=C/c1cn(Cc2ccc(C)cc2)c2ccccc12`, for which the Potency result was “inactive”.
Same read-out and setting: the result for `COc1ccccc1C(=O)NN1C(=O)C2C3C=CC(O3)C2C1=O` (stereo not drawn) reads 20 µM (active); that for `Cc1ccc(S(=O)(=O)Nc2nc(N)n(-c3ccccc3)n2)cc1`, “inactive”.
Take `COc1ccc(/C=C2\SC(=N)N(c3ccc(F)cc3)C2=O)cc1`: the Potency entry is “inactive”.
With `CC(C)NC(=S)NN=C1CCCCCCCCCCC1`, the Potency result is “inactive”.
Same read-out and setting: the result for `Cc1ccc(C2=N/C(=C\c3ccc(OS(=O)(=O)c4ccc(C)cc4)cc3)C(=O)O2)cc1` reads 25.1 µM (active).
The same measure, in the same setting: the result for `CCc1c(SCCC(=O)O)nc2ccccc2c1C` reads “inactive”.
The same measure, in the same setting: the result for `S=C(NCCc1ccccc1)NCC1CCCO1` (stereo not drawn) reads “inactive”; that for `C#CCOCCOCCOCCNc1nc(N2CCN(C(=O)[C@H](Cc3ccc(O)cc3)n3cc(C(N)CC(C)C)nn3)CC2)nc(N2CCN(C(=O)[C@H](CCC(=O)O)n3cc(C(N)[C@H](C)CC)nn3)CC2)n1` (stereo partly drawn), “inactive”.
With `COc1cccc2cc(S(=O)(=O)c3ccc(C)cc3)/c(=N/NS(=O)(=O)c3ccc(C)cc3)oc12`, the Potency result is “inactive”.
The same measure, in the same setting: the result for `CC(C(=O)N=Nc1c(O)n(C)c2ccc(Br)cc12)n1cnc2ccccc2c1=O` (stereo not drawn) reads “inactive”; that for `O=C(NNC(=S)NC1CCCCC1)c1ccccc1Cl`, “inactive”; that for `CC(C)N1CCC(N2CCN(Cc3cccnc3)CC2CCO)CC1` (stereo not drawn), “inactive”.
The same measure, in the same setting: the result for `O=C(NCCCn1ccnc1)C(=O)c1cn(CC(=O)N2CCCCCC2)c2ccccc12` reads 14.1 µM (active); that for `N#Cc1ccc(Oc2ccc(C(F)(F)F)cc2NC(=O)c2ccc(F)cc2)cc1`, “inactive”; that for `O=C(CSC(=S)N1CCCCC1)c1c(F)cccc1F`, 12.6 µM (active).
Still for that read-out and setting: the same measure for `C[C@@H](C(=O)N1CCNCC1)n1cc(CCC(=O)O)nn1`: “inactive”.
Take `Nc1cc(=O)nc(SCc2ccccc2)n1Cc1ccco1`: the Potency entry was “inactive”.
Regarding `O=C(O)c1ccn(COc2ccc(Br)cc2)n1`, the Potency entry is “inactive”.
As for `COC(=O)CCCC1=CC2=CC(=O)C(C)(OC(=O)c3cccs3)C(=O)C2=CN1c1ccc(CO)cc1` (stereo not drawn), the activity, negative = inhibition was 3.06% [at 13.5 µM].
With `O=C(c1ccc(Cl)cc1)N1N=C(c2ccccn2)CC1(O)C(F)(F)F` (stereo not drawn), the Potency entry is “inactive”.
For `COc1ccc(C(c2nnnn2C2CCCCC2)N2CCN(c3ccccc3F)CC2)cc1` (stereo not drawn), the Potency result was “inactive”.
On the same count and under the same terms, the result for `COc1ccc(C(=O)NNC(=O)c2cnccn2)cc1[N+](=O)[O-]` reads “inactive”; that for `O=C(Nc1ccc2c(c1)OCO2)c1ccc(N2C(=O)c3ccccc3C2=O)cc1`, “inactive”.
Consider `O=C(c1cccc(F)c1)N1CCN(c2ccc([N+](=O)[O-])c(N3CCCCC3)c2)CC1`, for which the Potency was 8.91 µM (active).
On the same count and under the same terms, the result for `Cc1cccc(N2CCN(c3ccc(C(N)=O)cc3[N+](=O)[O-])CC2)c1C` reads “inactive”; that for `CCN(C(=O)COC(=O)c1cc(S(=O)(=O)N2CCc3ccccc32)ccc1OC)C1CCS(=O)(=O)C1` (stereo not drawn), “inactive”; that for `CC1Cc2ccccc2N1C(=O)CSc1nc2ccccc2o1` (stereo not drawn), “inactive”.
Consider `O=C(NCc1csc(-c2cccs2)n1)C1CC1`, for which the Potency entry was “inactive”.
Turning to `Cc1cc(NC(=O)CSc2nnc(Nc3ccccc3F)s2)no1`, the Potency result is “inactive”.
For the compound `Nc1nc2c(ncn2[C@@H]2O[C@H](COP(=O)(O)OP(=O)(O)OP(=O)(O)O)[C@@H](O)C2O)c(=O)[nH]1` (stereo partly drawn), the Potency entry is “inactive”.
The same measure, in the same setting: the result for `CN(C)/C=C1/C(=O)Nc2ccccc21` reads “inactive”; that for `CC1=C(C(=O)Nc2ccccc2)C(c2cccs2)C(C#N)=C(SCC#N)N1` (stereo not drawn), 22.4 µM (active).
The same measure, in the same setting: the same measure for `COc1cccc([C@@H]2Oc3ccc(Br)cc3C(=O)[C@H]2OC(=O)NCc2ccc3c(c2)OCO3)c1`: “inactive”.
Same read-out and setting: the same measure for `CCC(C)(C)NC(=O)C(c1cccc(OC)c1OC)N(CC(C)C)C(=O)CCC(=O)Nc1cc(C)on1` (stereo not drawn): “inactive”.
As to `CCOc1cc(/C=N/NC(=O)c2ccc(CSc3nncn3C)cc2)ccc1OCC(=O)N1CCOCC1`, the Potency entry is “inactive”.
For the compound `COCCCNC(=O)/C=C/c1ccc(OCc2c(F)cccc2Cl)cc1`, the Potency entry was “inactive”.
With `CC(C)C(NC(=O)C1CCC(C(C)(C)C)CC1)C(=O)NCCCN1CCCCC1` (stereo not drawn), the Potency entry was “inactive”.
Same read-out and setting: the same measure for `Cc1ccc(SC(C)C(=O)NCc2ccc(F)cc2)cc1` (stereo not drawn): “inactive”.
Same read-out and setting: the result for `CN(C)CCOc1ccc(Cl)cc1C(C)(C)C` reads “inactive”; that for `O=C(CN1C(=O)/C(=C/c2ccccc2F)Sc2ccccc21)NCc1cccnc1`, 20 µM (active).
For `Cc1ccc(C(=O)NCC(=O)O)cc1S(=O)(=O)N1CCCCC1`, the Potency entry is “inactive”.
In the case of `COc1ccc(C(=O)NC(=S)NNC(=O)c2c(-c3ccccc3)noc2C)cc1`, the Potency entry was “inactive”.
As for `CC(C)NC(=O)NC(=O)CSc1nnc(-c2ccccc2F)n1N`, the Potency entry was “inactive”.
On the same count and under the same terms, the result for `NC(=O)c1nnsc1-c1ccc(-c2snnc2C(N)=O)cc1` reads “inactive”.
`COC(=O)c1ccc(NC(=O)CSc2nnc(CNc3ccc(OC)cc3)n2C)cc1`: the Potency was 28.2 µM (active).
The same measure, in the same setting: the result for `COc1ccccc1NC(=O)/C=C/C(=O)O` reads “inactive”; that for `O=C(NC(=S)Nc1ccc(S(=O)(=O)N2CCOCC2)cc1)c1ccccc1[N+](=O)[O-]`, 7.94 µM (active).
The same measure, in the same setting: the same measure for `CN(/C(=N/S(=O)(=O)c1cccs1)c1ccccc1)c1ccc(O)cc1`: “inactive”; for `CCCOc1ccccc1C1CC(=O)Nc2cc3c(cc21)OCO3` (stereo not drawn): “inactive”; for `COC(=O)c1cc(C(=O)CSc2nc(C)cc(C)n2)ccc1O`: “inactive”.
The same measure, in the same setting: the same measure for `Cc1ccc(C(=O)Cn2cc([N+](=O)[O-])nc2C)cc1`: “inactive”; for `Cc1nnc(SC(C(=O)Nc2cc(Cl)cc(Cl)c2)c2ccccc2)[nH]c1=O` (stereo not drawn): “inactive”.
For the compound `Cc1ccc(NC(=O)C2CCCN(S(=O)(=O)c3c(C)noc3C)C2)c(C)c1` (stereo not drawn), the Potency entry was “inactive”.
Regarding `CCN(C(=O)CSc1ncn[nH]1)c1cccc2ccccc12`, the Potency was 25.1 µM (active).
On the same count and under the same terms, the same measure for `COc1ccc(-c2[nH]ncc2CN(C)Cc2c(C)n[nH]c2C)c(OC)c1`: “inactive”.
Still for that read-out and setting: the same measure for `Cc1cc(C(=O)NNC(=O)c2cccc(S(=O)(=O)N3CCOCC3)c2)c2ccccc2n1`: “inactive”; for `CCN(CC(=O)NCc1cccs1)S(=O)(=O)c1ccc(NC(C)=O)cc1`: “inactive”.
On the same count and under the same terms, the result for `COc1ccc2c(c1)CCc1c(C(=O)Nc3c(C)n(C)n(-c4ccccc4)c3=O)noc1-2` reads “inactive”; that for `Cc1ccnc(NC(=O)CCC(=O)N(CC(=O)NCCc2ccccc2)Cc2cccs2)c1`, 14.1 µM (active); that for `COc1cccc(C(=O)Nc2c3c(nn2-c2cccc(C)c2C)CS(=O)(=O)C3)c1OC`, “inactive”.
Consider `Cc1ccc(S(=O)(=O)N(C)C)cc1NC(=O)/C=C/c1cccs1`, for which the Potency is 0.447 µM (active).
On the same count and under the same terms, the result for `Cc1ccc(C(=O)N2CCN(S(=O)(=O)N3CCOCC3)CC2)cc1` reads “inactive”.
The same measure, in the same setting: the same measure for `COc1ccc(C(=O)NNC(=S)NC(=O)c2ccccc2[N+](=O)[O-])cc1`: “inactive”.
In the case of `O=C(NCCN1CCOCC1)Nc1cccc(Cl)c1`, the Potency result was “inactive”.
With `C[C@@H](O)c1nc2ccccc2n1N`, the Potency result is “inactive”.
`COCCCNC(=O)c1ccc(CNS(=O)(=O)c2ccc(NC(C)=O)cc2)cc1`: the Potency was 4.47 µM (active).
The same measure, in the same setting: the same measure for `Cc1c(NC(=S)Nc2ccccc2)c(=O)n(-c2ccccc2)n1C`: “inactive”; for `CCOC(=O)N1CCN(C(=O)CSc2ccc(Cl)cc2)CC1`: “inactive”.
The same measure, in the same setting: the same measure for `O=C(CCc1n[nH]c(=O)[nH]c1=O)N/N=C/c1ccc(Br)o1`: “inactive”.
Take `CCn1c(O)c(N=NC(=O)c2cccc(S(=O)(=O)N3CCCCC3)c2)c2ccccc21`: the Potency entry was “inactive”.
Turning to `O=C1c2ccccc2C(Nc2ccc3c(c2)OCCO3)N1Cc1ccco1` (stereo not drawn), the Potency is 7.08 µM (active).
On to `Cc1nnsc1C(=O)NCc1c(F)cccc1Cl`, for which the Potency entry was “inactive”.
Still for that read-out and setting: the result for `COc1cc(OC)nc(N/N=C(\c2ccccc2)c2ccncc2)n1` reads “inactive”.
On the same count and under the same terms, the result for `O=C(Nc1ccccc1)c1ccc2c(c1)OCO2` reads “inactive”; that for `CC(C)(C)n1cnnc1Sc1ccc([N+](=O)[O-])cn1`, “inactive”; that for `Cc1ccc(OC(=O)CCC(=O)Nc2ccc(Br)cc2)cc1`, “inactive”.
Still for that read-out and setting: the result for `COc1ccc(-c2csc(Nc3ccccn3)n2)cc1` reads “inactive”; that for `O=C1CC(Sc2ncn[nH]2)C(=O)N1c1ccccc1` (stereo not drawn), 1.12 µM (active); that for `C=CCn1c(-c2ccc3[nH]c(C)c(C)c3c2)n[nH]c1=S`, 12.6 µM (active).
Take `CCC(C)(C)C1CCC(=NNC(=O)c2ccc(Br)o2)CC1` (stereo not drawn): the Potency entry was “inactive”.
Still for that read-out and setting: the result for `Cn1c(CC(=O)Nc2ccccc2)nnc1SCC(=O)c1ccccc1` reads 7.08 µM (active); that for `Cc1ccc(C)c(Cn2cnc3c(oc4ccccc43)c2=O)c1`, “inactive”; that for `CC1CCCN(CC(O)COc2ccc3c(c2)OCO3)C1` (stereo not drawn), “inactive”.
`Cc1ccc2nc(-c3ccncc3)cc(C(=O)Nc3ccc(OC(F)F)cc3)c2c1`: the Potency entry is “inactive”.
The same measure, in the same setting: the same measure for `CCN(CC)C(=O)Oc1ccc(Br)cc1C(=O)Nc1ccc(F)c(Cl)c1`: “inactive”; for `CCOC(=O)C1CCCN(C(=O)/C=C/c2ccc(OC)cc2)C1` (stereo not drawn): 22.4 µM (active).
Consider `CCOC(=O)C1(Cc2cccc(OC)c2)CCN(C(C)COC)CC1` (stereo not drawn), for which the Potency result is “inactive”.
On to `O=C(c1ccc2ccccc2n1)N1CCN(c2ccccc2Cl)CC1`, for which the Potency entry was “inactive”.
Still for that read-out and setting: the same measure for `Cc1ccc(NC(=O)c2oc3ccccc3c2C)c([N+](=O)[O-])c1`: “inactive”; for `N#CC1=C(SCc2ccccc2)NC(=O)C(C#N)C12CCCC2` (stereo not drawn): 3.98 µM (active); for `Cn1c(N)cc(-c2ccc(F)cc2)c(C#N)c1=O`: “inactive”.
On the same count and under the same terms, the same measure for `CC(=O)Nc1ccc(S(=O)(=O)Oc2ccc(/C=N/N=C3/NC(=O)C(CC(=O)O)S3)cc2)cc1` (stereo not drawn): “inactive”.
Same read-out and setting: the same measure for `CCCC(=O)OCC(=O)Nc1cc(Cl)ccc1[N+](=O)[O-]`: “inactive”; for `COc1ccc(CCNC(=O)C(Sc2ccccn2)c2ccccc2)cc1OC` (stereo not drawn): “inactive”.
With `Clc1ncn(CCOc2ccccc2)c1Cl`, the Potency result is “inactive”.
Same read-out and setting: the result for `COc1cccc(OCC(O)CN2CCN(CCO)CC2)c1` (stereo not drawn) reads “inactive”; that for `CCN(C(=O)CN1CCN(Cc2ccccc2)CC1)c1c(N)n(Cc2ccccc2)c(=O)[nH]c1=O`, “inactive”.
Take `Cc1cc2c(cc1C)[n+](C)cn2CC(O)COCC1CC=CCC1` (stereo not drawn): the Potency result was “inactive”.
On to `Cc1cc(C(=O)OCC(=O)NCc2ccco2)c(C)n1-c1ccccc1`, for which the Potency entry is “inactive”.
Same read-out and setting: the result for `CC(C)(C)N(CC#CCC(O)(c1ccccc1)C1CCCC1)CCO` (stereo not drawn) reads “inactive”.
With `Cc1cccc(NC(=O)c2nnn(-c3cccc(C(F)(F)F)c3)c2N)c1`, the Potency result is “inactive”.
On to `Cc1ccccc1NC(=O)NC1(C(=O)N2CCCC2)CCCCC1`, for which the Potency entry is “inactive”.
In the case of `CC(C)(C)OC(=O)N/N=C/c1cn(-c2ccccc2)nc1-c1cccnc1`, the Potency entry was “inactive”.
For `O=C(COc1ccc(S(=O)(=O)N2CCCCC2)cc1)NCc1ccccn1`, the Potency entry is “inactive”.
On the same count and under the same terms, the same measure for `Cc1cc(C(=O)COC(=O)c2cccs2)c(C)n1-c1c(C)n(C)n(-c2ccccc2)c1=O`: 20 µM (active).
